Reference: PubChem BioAssay (EPA / NIEHS)
Several values for one entry are separate records, joined by “and”; a condition that tells them apart may be missing. Equal entries are not always repeated. Inconclusive results are not listed. A structure can be active in one record and inactive in another. Activity calls are given as the source filed them. Rule for the calls, unless noted: active = hit-call score of the fitted dose curve at least 0.9, where 1 is the maximum; inactive = score below 0.9.

Legend:
[1] = BSK_BT_PBMCCytotoxicity: PBMC Cytotoxicity Assessment in the BioMAP Diversity Plus: BT Assay (AID 2284225); details: primary human B cells with PBMC;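 note: PBMC viability measured by Alamar Blue dye reduction fluorescence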
Summary of the method: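 Viability by Alamar Blue reduction (6 h, ex/em 546/580 nm) after 90 h culture of SEB/TSST-1-activated PBMC (20 ng/mL each) given compound 1 h before activation. DMSO served as baseline for curve fitting.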

[2] = read-out: Secreted IgG (sIgG), gene 3500; assay: BSK_BT_sIgG: BioMAP Diversity Plus: BT Assay for Secreted IgG (sIgG) Biomarker Activity (AID 2284226); details: primary human B cells with PBMC
Summary of the method: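 ELISA quantitation of secreted IgG from human B cells co-cultured with PBMC, sampled 24 h post-dosing. Values fitted relative to DMSO vehicle as baseline, positive fitting direction.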

[3] = BSK_BT_Bcell_Proliferation: Viability Assessment in the BioMAP Diversity Plus: BT Assay for B cell Proliferation (AID 2284227); details: primary human B cells with PBMC
Summary of the method: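 Human B cells co-cultured with PBMC were dosed with test chemicals and relative cell number was quantified by SRB staining at 72 h. Cells were fixed in 10% TCA, stained with 0.1% SRB and read at 560 nm. Activity was fitted in the positive direction against DMSO.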

[4] = read-out: Interleukin 6 (IL6), IL6 (gene 3569); assay: BSK_BT_xIL6: BioMAP Diversity Plus: BT Assay for Interleukin 6 (IL6) Biomarker Activity (AID 2284228); details: primary human B cells with PBMC
Summary of the method: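 Human B cell plus PBMC co-culture exposed to test chemical for 24 h; secreted IL-6 quantified by Luminex xMAP bead assay. Activity fitted in the positive direction against DMSO as negative control and baseline.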

[5] = read-out: Interleukin 17A (IL17A), IL17A (gene 3605); assay: BSK_BT_xIL17A: BioMAP Diversity Plus: BT Assay for Interleukin 17A (IL17A) Biomarker Activity (AID 2284229); details: primary human B cells with PBMC
Summary of the method: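 B cells co-cultured with PBMC were exposed to test chemicals, and secreted IL-17A was quantified 24 h after dosing by Luminex xMAP bead immunoassay. Activity was fitted in the gain direction against DMSO as baseline.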

[6] = read-out: Tumor necrosis factor (Homo sapiens) (UniProt P01375); assay: BSK_BT_xTNFa: BioMAP Diversity Plus: BT Assay for Tumor necrosis factor alpha (TNF-alpha) Biomarker Activity (AID 2284230); details: primary human B cells with PBMC
Summary of the method: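 B cells with PBMC in co-culture, dosed and sampled at 24 h; secreted TNF-alpha measured by Luminex xMAP bead assay. Activity fitted in the gain direction against DMSO as negative control and baseline.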

[7] = read-out: Vascular cell adhesion molecule 1 (VCAM1), VCAM1 (gene 7412); assay: BSK_MyoF_VCAM1: BioMAP Diversity Plus: MyoF Assay for Vascular cell adhesion molecule 1 (VCAM1) Biomarker Activity (AID 2284231); details: primary human lung fibroblasts
Summary of the method: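 Primary human lung fibroblasts were dosed with test chemical for 24 h, then cell-surface VCAM-1 was measured by ELISA. Activity was fitted in the positive direction against DMSO as negative control and baseline.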

[8] = CCTE_Mundy_HCI_hNP1_Pro_ResponderAvgInten: CCTE's Proliferation Assay in human neuroprogenitor cells, Mundy Lab (AID 2284224; active = hit-call score of the fitted dose curve at least 0.9, where 1 is the maximum;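 note: human neural progenitor cells hNP1 derived from WA09 embryonic stem cells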)
Summary of the method: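 Proliferation read as average intensity of BrdU-positive cells, imaged at 26.25 h post-dosing: chemical exposure started after 40–44 h culture, BrdU during final 4 h, paraformaldehyde fixation. Positive-direction fit relative to DMSO.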

[9] = CCTE_Mundy_HCI_Cortical_Synap_Neur_Matur_SynapseCount: CCTE's Synaptogenesis and Neurite Maturation Assay in rat cortical cells for Synapse Count, Mundy Lab (AID 2284218)
Summary of the method: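 High-content imaging of synaptophysin puncta per MAP2-positive neuron (Hoechst nuclei) in rat cortical cells exposed DIV 7–12 after glial arrest with AraC at DIV 5; decrease relative to DMSO scored.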

[10] = CCTE_Mundy_HCI_hN2_NOG_NeuriteCount: CCTE's Neurite Outgrowth Assay in human hN2 cells for Neurite Count, Mundy Lab (AID 2284219; active = hit-call score of the fitted dose curve at least 0.9, where 1 is the maximum)
Summary of the method: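 In this morphology assay, hNP1-derived neurons received test chemical 2 h post-plating and were fixed two days later in warm paraformaldehyde/sucrose containing Hoechst 33342. Neurites, labelled by rabbit anti-βIII-tubulin (1:800) and Alexa Fluor-488 (1:500), were counted automatically.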

[11] = CCTE_Mundy_HCI_hN2_NOG_NeuriteLength: CCTE's Neurite Outgrowth Assay in human hN2 cells for Neurite Length, Mundy Lab (AID 2284220; active = hit-call score of the fitted dose curve at least 0.9, where 1 is the maximum)
Summary of the method: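 Read-out is neurite length from high-content imaging of βIII-tubulin/Alexa Fluor-488-labelled neurons, referenced to DMSO controls.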

[12] = CCTE_Mundy_HCI_hN2_NOG_NeuronCount: CCTE's Neurite Outgrowth Assay in human hN2 cells for Neuron Count, Mundy Lab (AID 2284221; active = hit-call score of the fitted dose curve at least 0.9, where 1 is the maximum)
Summary of the method: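 Read-out is the number of betaIII-tubulin-positive neurons imaged by automated high-content analysis, with DMSO as negative control.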

[13] = CCTE_Mundy_HCI_Cortical_Synap_Neur_Matur_CellBodySpotCount: CCTE's Synaptogenesis and Neurite Maturation Assay in rat cortical cells for Cell Body Spot Count, Mundy Lab (AID 2284223)
Summary of the method: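 Rat primary cortical cultures received AraC at DIV 5 to arrest glia, were dosed with chemical at DIV 7 with media change, and were fixed at DIV 12 (288.33 h). Synaptophysin puncta on MAP2-positive cell bodies per neuron were counted by high-content imaging versus DMSO.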

[14] = UKN4_HCS_LUHMES_cell_viability: Viability Assessment in the University of Konstanz (UKN) Leist Lab Neurite Outgrowth Assay in human LUHMES cells (UKN4) (AID 2284232)
Summary of the method: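 Viability was read by high-content imaging of calcein-AM/H-33342-stained cells after 24 h toxicant exposure, staining included. Cells: human LUHMES on day 2 of dopaminergic differentiation, dosed shortly after attachment; DMSO baseline, bidirectional curve fitting.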

[15] = UKN2_HCS_IMR90_cell_viability: Viability Assessment in the University of Konstanz (UKN) Leist Lab Neural Crest Cell Migration Assay in human induced IMR90 Pluripotent Stem Cells (UKN2) (AID 2284233);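 note: cells exposed to compound for 24 h after a 24 h migration phase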
Summary of the method: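 Viability read as calcein-AM fluorescence by high-content imaging, Hoechst co-stain, 30 min. Human iPSC (IMR90) neural crest cells had migrated 24 h into stopper-defined gaps before 24 h chemical exposure. Fitted bidirectionally relative to DMSO.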

[16] = CCTE_Mundy_HCI_Cortical_NOG_NeuronCount: CCTE's Neurite Outgrowth Assay in rat cortical cells for Neuron Count, Mundy Lab (AID 2284236; active = hit-call score of the fitted dose curve at least 0.9, where 1 is the maximum;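 note: neurons counted by imaging betaIII-tubulin and Hoechst stained cortical cells; cells exposed to compound for about 48 hours before fixation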)
Summary of the method: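 Read-out: neuron number by high-content imaging of betaIII-tubulin (Alexa Fluor-488) and Hoechst-labelled rat primary cortical cells.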

[17] = CCTE_Mundy_HCI_Cortical_Synap_Neur_Matur_NeuriteCount: CCTE's Synaptogenesis and Neurite Maturation Assay in rat cortical cells for Neurite Count, Mundy Lab (AID 2284222);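 note: exposure from day 7 to day 12 in vitro with readout at day 12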
Summary of the method: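 Rat primary cortical cells; AraC added at DIV 5, chemicals dosed with media change at DIV 7 through DIV 12. MAP2/synaptophysin/Hoechst immunostaining, high-content imaging of neurite number; fitted relative to DMSO.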

[18] = TAMU_PeakParms_SingleDonor1434_Chronotropy: Texas A&M University (TAMU) 1.5-hr Human Induced Pluripotent Stem Cell (iPSC)-derived Cardiomyocytes Calcium (Ca+2) Flux Assay for Cardiotoxicity: Chronotropy (changes in peak frequency) (AID 2284217); details: actives raise or lower the signal
Summary of the method: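 iPSC-derived cardiomyocytes (single donor 1434) dosed at 0.2, 1, 10 and 100 uM in 0.5% DMSO for 1.5 h at 37C; Ca2+ dye fluorescence gave average beat frequency. Zero-beat points removed; bidirectional fit versus DMSO, POD as EC05.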

[19] = TAMU_HCS_1.5hr_SingleDonor1434_Cytotoxicity: Cytotoxicity Assessment using High-content Screening (HCS) Fluorescent Imaging for the Texas A&M University (TAMU) 1.5-hr Human Induced Pluripotent Stem Cell (iPSC)-derived Cardiotoxicity Assay (AID 2284234; active = hit-call score of the fitted dose curve at least 0.9, where 1 is the maximum)
Summary of the method: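 Nuclear counts from Hoechst 33342 imaging define cytotoxicity here, with EC10 (10% cell-count loss relative to DMSO) as point of departure. iPSC cardiomyocytes received 0.2-100 uM test chemical in 0.5% DMSO for 1.5 h at 37 C.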

[20] = TAMU_PeakParms_SingleDonor1434_QT: Texas A&M University (TAMU) 1.5-hr Human Induced Pluripotent Stem Cell (iPSC)-derived Cardiomyocytes Calcium (Ca+2) Flux Assay for Cardiotoxicity: QT (decay-rise ratio) (AID 2284235; active = hit-call score of the fitted dose curve at least 0.9, where 1 is the maximum)
Summary of the method: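 Decay/rise ratio of calcium-flux fluorescence scored after 90 min exposure (37C) of donor 1434 iPSC cardiomyocytes to 0.2–100 uM (0.5% DMSO). Beat-cessation and severe-notch points removed; POD is EC05, a 5% rise over DMSO.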

Measured: AC50

Sequence of Tumor necrosis factor (Homo sapiens) (P01375 whole entry, looked up): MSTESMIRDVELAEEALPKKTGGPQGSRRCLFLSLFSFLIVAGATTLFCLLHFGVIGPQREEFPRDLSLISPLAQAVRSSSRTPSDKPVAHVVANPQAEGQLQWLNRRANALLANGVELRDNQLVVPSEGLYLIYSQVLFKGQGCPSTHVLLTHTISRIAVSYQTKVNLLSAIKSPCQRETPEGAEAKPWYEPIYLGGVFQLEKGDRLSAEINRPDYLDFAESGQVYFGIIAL

Cc1ccc(C(=O)c2ccccc2)cc1
inactive: [1] | [2] | [3] | [4] | [5] | [6]
active: [7] 31.4 µM

C=CC(=C)CC/C=C(\C)CCC=C(C)C
inactive: [1] | [2] | [3] | [4] | [5] | [6] | [7]

CC[N+](CC)(CC)Cc1ccccc1
inactive: [1] | [2] | [3] | [4] | [5] | [6] | [7]

O=C(CC(=O)C(F)(F)C(F)(F)C(F)(F)F)c1cccs1
inactive: [8] | [7]
active: [1] 45 µM and 39 µM | [2] 19 µM and 20.1 µM | [3] 43 µM and 40.8 µM | [4] 29.8 µM and 22.1 µM | [5] 30 µM and 24.5 µM | [6] 35.6 µM and 39.6 µM

CN(CCO)S(=O)(=O)C(F)(F)C(F)(F)C(F)(F)C(F)(F)C(F)(F)C(F)(F)C(F)(F)C(F)(F)F
inactive: [1] | [2] | [3] | [4] | [5] | [6] | [7]

CCCCC(CC)C(=O)OCCOCCOCCOCCOC(=O)C(CC)CCCC (centres undefined)
active: [2] 25.2 µM | [3] 28.4 µM | [4] 16 nM | [6] 0.016 µM
inactive: [1] | [5] | [7]

Nc1ccn([C@@H]2O[C@H](CO)[C@@H](O)C2O)c(=O)n1 (some centres undefined)
active: [9] 16 µM | [12] 1.47 µM | [8] 0.0896 µM | [16] 2.74 µM
inactive: [10] | [11] | [13] | [14] | [15]

CCCCCc1ccc(O)cc1
inactive: [1] | [3] | [4] | [5] | [6]
active: [2] 20 µM | [7] 26.9 µM

O=C(O)CCC(F)(F)C(F)(F)C(F)(F)C(F)(F)C(F)(F)F
active: [2] 30 µM | [3] 6.31 µM
inactive: [1] | [2] | [3] | [4] | [5] | [6] | [7]

CN(Cc1cnc2nc(N)nc(N)c2n1)c1ccc(C(=O)N[C@@H](CCC(=O)O)C(=O)O)cc1
active: [2] 662 nM and 100 nM | [3] 855 nM and 43.4 nM
inactive: [9] | [10] | [11] | [12] | [17] | [13] | [1] | [4] | [5] | [6] | [7] | [16]

C=CC(=O)OCCC(F)(F)C(F)(F)C(F)(F)C(F)(F)C(F)(F)C(F)(F)C(F)(F)C(F)(F)F
inactive: [1] | [2] | [3] | [4] | [5] | [6] | [7]

O=C1c2ccc(O)c(O)c2C(=O)c2c(O)ccc(O)c21
inactive: [1] | [2] | [3] | [4] | [5] | [6] | [7]

O=C(CCCN1CCC(O)(c2ccc(Cl)cc2)CC1)c1ccc(F)cc1
inactive: [13] | [14] | [15] | [16]
active: [9] 18.4 µM | [10] 37.9 µM | [11] 22.4 µM | [12] 20.3 µM

O=P(O)(O)CCC(F)(F)C(F)(F)C(F)(F)C(F)(F)C(F)(F)C(F)(F)C(F)(F)C(F)(F)F
active: [3] 30 µM and 53.9 µM | [6] 30 µM
inactive: [1] | [2] | [4] | [5] | [6] | [7]

O=C(O)CCC(F)(F)C(F)(F)C(F)(F)C(F)(F)C(F)(F)C(F)(F)F
active: [1] 23.6 µM | [2] 14 µM and 36.7 µM | [6] 36.5 µM
inactive: [1] | [2] | [3] | [4] | [5] | [6] | [7]

OCC(F)(F)C(F)(F)C(F)(F)C(F)(F)C(F)(F)C(F)(F)C(F)(F)C(F)(F)C(F)(F)C(F)(F)C(F)(F)F
inactive: [8] | [1] | [2] | [4] | [5] | [6] | [7]
active: [1] 0.0655 µM | [3] 174 nM and 835 nM | [5] 55.4 nM

O=C1NS(=O)(=O)c2ccccc21
inactive: [18] | [9] | [10] | [11] | [13] | [8] | [19] | [20] | [16]

O=P(O)(O)CCC(F)(F)C(F)(F)C(F)(F)C(F)(F)C(F)(F)C(F)(F)F
active: [1] 12.2 µM
inactive: [1] | [2] | [3] | [4] | [5] | [6] | [7]
